# Publication PMC4336329 (PLoS ONE, 2015)
# About 14,000 (4.5%) of roughly 310,000 compounds showed an effect of 50% or more. The effect is printed as a negative number. The sample as a whole holds a higher share of strong results than the screen did.
# Molecular target: human ether-à-go-go-related gene (hERG) potassium channel (human, UniProt Q12809)
# Assay: primary screen, population patch clamp on CHO cells stably expressing hERG; higher = less effect of the substance
# 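Further: peak tail current of the secondary pulse compared with the same well before compound.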
# Sequence of human ether-à-go-go-related gene (hERG) potassium channel (Q12809 whole entry, looked up): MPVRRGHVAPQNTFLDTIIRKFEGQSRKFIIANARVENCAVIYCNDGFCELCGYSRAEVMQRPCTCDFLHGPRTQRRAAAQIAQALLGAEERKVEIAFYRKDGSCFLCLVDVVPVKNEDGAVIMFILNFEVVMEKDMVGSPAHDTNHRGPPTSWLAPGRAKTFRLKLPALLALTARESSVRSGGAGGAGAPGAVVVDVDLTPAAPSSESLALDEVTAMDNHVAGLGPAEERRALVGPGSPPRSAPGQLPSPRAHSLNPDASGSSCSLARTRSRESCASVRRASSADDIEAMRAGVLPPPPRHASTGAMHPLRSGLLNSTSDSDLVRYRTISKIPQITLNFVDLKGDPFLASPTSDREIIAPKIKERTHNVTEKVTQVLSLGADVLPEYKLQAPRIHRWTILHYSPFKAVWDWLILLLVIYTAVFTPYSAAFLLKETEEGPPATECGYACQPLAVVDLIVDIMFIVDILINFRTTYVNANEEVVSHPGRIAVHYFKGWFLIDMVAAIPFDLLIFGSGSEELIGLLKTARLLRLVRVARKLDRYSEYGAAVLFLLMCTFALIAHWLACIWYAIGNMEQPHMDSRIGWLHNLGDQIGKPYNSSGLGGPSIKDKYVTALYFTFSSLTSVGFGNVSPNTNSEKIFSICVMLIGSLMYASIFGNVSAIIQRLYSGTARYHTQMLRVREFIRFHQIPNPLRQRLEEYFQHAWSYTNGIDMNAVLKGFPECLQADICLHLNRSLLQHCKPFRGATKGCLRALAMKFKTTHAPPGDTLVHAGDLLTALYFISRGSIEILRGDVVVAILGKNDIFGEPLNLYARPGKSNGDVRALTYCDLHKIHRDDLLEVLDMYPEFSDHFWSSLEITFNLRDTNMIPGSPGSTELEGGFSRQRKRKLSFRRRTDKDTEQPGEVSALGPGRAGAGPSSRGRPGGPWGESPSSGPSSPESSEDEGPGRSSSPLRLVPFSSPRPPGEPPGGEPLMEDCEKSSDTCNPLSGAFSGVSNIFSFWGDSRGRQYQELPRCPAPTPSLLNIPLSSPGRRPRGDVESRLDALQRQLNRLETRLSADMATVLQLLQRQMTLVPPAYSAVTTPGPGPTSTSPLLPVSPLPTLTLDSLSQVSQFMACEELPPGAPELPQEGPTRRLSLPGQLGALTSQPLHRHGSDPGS
row,Compound,"hERG current change (%, negative = inhibition) at 10uM"
1,Cc1ccc(-c2nnc(N3CCOCC3)c3ccccc23)cc1S(N)(=O)=O,17.3%
2,CCN(CC)S(=O)(=O)c1cccc(-c2nnc(SCC(=O)NC3CCCC3)n2N)c1,19%
3,CC1CCCN(CC(=O)Nc2cccc([N+](=O)[O-])c2)C1 (stereo not drawn),-16.7%
4,O=C(c1ccco1)N1N=C(c2ccc(Cl)cc2)CC1c1ccco1 (stereo not drawn),15%
5,CCN1CCCC(OC(=O)Nc2ccccc2)C1 (stereo not drawn),2.47%
6,O=C1CCCC2=C1C(c1ccncc1)c1c(nc(SCc3ccccc3)[nH]c1=O)N2 (stereo not drawn),17.7%
7,CCN1CN(CCc2ccccc2)CNC1=S,5.61%
8,CCn1c(SCC(=O)Nc2ncc(C(F)(F)F)cc2Cl)nnc1-c1cccc(C)c1,-69.9%
9,CN1CCN(C(CNC(=O)C(=O)Nc2ccc3c(c2)OCO3)c2ccc(F)cc2)CC1 (stereo not drawn),-44.3%
10,CCCCn1c(SCc2nc3ccccc3s2)nc2ccccc2c1=O,-54.7%
11,O=C(NCCN1C(=O)S/C(=C\c2ccc(OC(F)F)cc2)C1=O)c1cnccn1,-57.1%
12,O=C(NCCc1ccccc1)/C(=C/c1ccco1)c1ccccc1,-13.8%
13,Cc1cc2nnc(SC3CCCCN(C(=O)c4ccc(F)cc4)C3=O)n2c2ccccc12 (stereo not drawn),-13.2%
14,CN1CCC(N(C)C(=S)Nc2ccc(SC(F)F)cc2)CC1,-56.6%
15,Cc1ccc(S(=O)(=O)N(CC(=O)NCc2ccncc2)Cc2ccccc2F)cc1,-78.6%
16,CC(C)Oc1ccc(/C=C(\NC(=O)/C=C/c2ccco2)C(=O)NCCc2nc3ccccc3[nH]2)cc1,-28.6%
17,Cc1ccc2c(C)c(C(=O)N3CCN(C4CCS(=O)(=O)C4)CC3)oc2c1C (stereo not drawn),-4.49%
18,Clc1ccc(C[n+]2c(-c3ccccc3)cc(-c3ccccc3)cc2-c2ccccc2)cc1.[O-][Cl+3]([O-])([O-])[O-],-79.5%
19,CN1CCN(CC(O)COCCOc2ccc(Br)cc2)CC1.Cl (stereo not drawn),10.4%
20,O=C(c1ccccc1)N1N=C(C(F)(F)F)CC1(O)c1ccccc1 (stereo not drawn),10.6%
21,O=[N+]([O-])c1ccc(N/N=C2/CCCCC2c2ccccn2)c([N+](=O)[O-])c1 (stereo not drawn),-56.3%
22,CC(C)(C)OC(=O)CNC(=O)c1nc[nH]c1C(=O)NCC(=O)OC(C)(C)C,3.98%
23,CCC(C(=O)OCCOCCN(CC)CC)c1ccccc1 (stereo not drawn),1.01%
24,COc1ccc(NC(=O)c2ccc(NC(=O)CSc3nccc(=O)[nH]3)cc2)cc1,15.4%
25,O=C(c1ccc(Cl)c(S(=O)(=O)N2CCCCCC2)c1)N1CCN(c2ccc(O)cc2)CC1,-50.4%

row,Compound,"hERG current change (%, negative = inhibition) at 10uM"
1,Cc1ccc(N2C(=O)C3CC(c4ccccc4)=C4C5C=CC(C6C(=O)N(c7ccc(C)cc7C)C(=O)C56)C4C3C2=O)c(C)c1 (stereo not drawn),7.82%
2,Cc1c(NC(=S)NC(=O)c2ccccc2Cl)c(=O)n(-c2ccccc2)n1C,33.4%
3,O=C(CN1CCN(C(=O)c2ccco2)CC1)NCc1ccc(Cl)cc1,-64.4%
4,CCN(CC(=O)Nc1ccccc1OC)C(=O)c1cc(-c2ccccc2)nn1-c1ccccc1,-36.9%
5,COc1ccc(/C=N/n2cnc3c([nH]c4ccc(F)cc43)c2=O)cc1CN1CCCC1,-68%
6,C=CCNC(=O)c1ccc2c3n(nc2c1)-c1ccc(C)cc1CO3,-24.6%
7,CC(C)(C)c1ccccc1OCCN1CCCC1,-24.1%
8,COc1cccc(C=O)c1OCCN1C(=O)c2ccccc2C1=O,4%
9,Cc1noc(C)c1S(=O)(=O)N1CCC(C(=O)N2CCN(c3ccc(Cl)cc3)CC2)CC1,-51.7%
10,Cc1ccc(NC2=NC(=S)N(CC#N)C23CCCCC3)cc1,-6.19%
11,O=C(O)/C=C/c1cn(Cc2ccccc2)nc1-c1cccnc1,12%
12,Nc1ccccc1SC1CC(=O)N(c2ccc3c(c2)OCO3)C1=O (stereo not drawn),14.7%
13,Cc1cccc(N(CC(O)CN(C)C)S(=O)(=O)c2ccccc2)c1.Cl (stereo not drawn),-63%
14,CCCCC/S(CC1CC1(Cl)Cl)=N\S(=O)(=O)c1ccc(C)cc1 (stereo not drawn),15.8%
15,COc1ccc(CNC(=O)CCc2ccc(S(=O)(=O)N3CCCCCC3)cc2)cc1,-54.9%
16,Clc1ccc(Oc2ncnc3oc(-c4ccccc4)cc23)cc1,4.39%
17,Cc1cc(-c2nnc3n2N=C(c2ccc(F)cc2)CS3)n[nH]1,-60.3%
18,COc1ccc(-c2ccc(SCC(=O)c3ccccc3)nn2)cc1OC,-15.7%
19,Cc1ccc(N/C(N)=N/c2nc(C(F)(F)F)cc(C(F)(F)F)n2)cc1,18.9%
20,NC(=O)CC(NC(=O)Cc1ccc(Cl)cc1)c1ccc(N2CCC(Cc3ccccc3)CC2)c([N+](=O)[O-])c1 (stereo not drawn),17.7%
21,O=C(CN1CCCCC1)Nc1cccc(Oc2ccccc2)c1,-50.7%
22,Cl.NC1C=CC=C(C(=O)O)C1 (stereo not drawn),3.23%
23,CCCCn1c(O)c(N=NC(=O)c2ccccc2NS(=O)(=O)c2cccs2)c2ccccc21,-2.54%
24,CCN(CC(=O)NCc1ccc(Cl)cc1)C(=O)/C=C/c1ccc(Cl)c([N+](=O)[O-])c1,-67.6%
25,CCOC(=O)C1=NNC(C(=O)c2ccc(OC)cc2)C1c1ccccc1 (stereo not drawn),-9.43%

row,Compound,"hERG current change (%, negative = inhibition) at 10uM"
1,CC(=O)c1cccc(NC(=O)CSc2n[nH]c(-c3ccncc3)n2)c1,10.5%
2,COc1ccc(Nc2nc(N3CCOCC3)nc(N3CCOCC3)n2)cc1,11.7%
3,Cl.O=C(COc1ccc(Cl)cc1)NCCN1CCCC1,-40%
4,CN(C)S(=O)(=O)c1ccc2c(c1)C(=O)c1cc(S(=O)(=O)N(C)C)ccc1CC2,7.08%
5,Cc1c(Cl)cccc1NC(=O)CCC(=O)NNC(=O)c1ccco1,18.3%
6,COc1ccc(CN2CCNCC2)c(OC)c1OC,9.67%
7,Cc1c(N=Cc2cccnc2)c(=O)n(-c2ccccc2)n1C,2.93%
8,NC(=O)NOCc1ncc(C(F)(F)F)cc1Cl,10.4%
9,CCOC(=O)CSc1n[nH]c(NS(=O)(=O)c2ccccc2C(F)(F)F)n1,-1.78%
10,CC(C)CCN1CCN(Cc2ccc(Oc3ncccn3)cc2)CC1CCO (stereo not drawn),-9.21%
11,CCOc1ccc(-n2c(C)cc(C(=O)NS(=O)(=O)c3ccc(C)cc3)c2C)cc1,-32.3%
12,O=C1CCC2S/C(=C/Nc3ccc(C(F)(F)F)cc3)C(=O)N12 (stereo not drawn),-52.2%
13,COc1ccccc1NC(=S)N(Cc1ccco1)Cc1cc2ccc(C)c(C)c2[nH]c1=O,-8.05%
14,CCC(=O)Nc1c2c(nn1-c1cccc(Cl)c1)CS(=O)(=O)C2,-38.7%
15,CCN(CC)CCCN(C(=O)c1ccc(Br)cc1)c1nc(-c2ccc(OC)cc2)cs1.Cl,-73.2%
16,COc1ccc(CN2CCN(C(=O)c3cccs3)CC2)cc1.O=C(O)C(=O)O,-7.86%
17,Cc1sc2nc(SCc3nc4ccccc4[nH]3)n(Cc3ccco3)c(=O)c2c1C,-9.15%
18,CCCn1c2ccccc2c2cnn(CC(=O)NCCCOC)c(=O)c21,-1.43%
19,Fc1ccc(/C=N/NC(=S)Nc2ccc(Cl)cc2)cc1F,9.62%
20,COc1ccc(OC)c(NC(=O)c2cc3ccccc3cc2OC)c1,2.44%
21,CCCCN1C2CCCC1CC(NC(=O)c1cccc(OC)c1)C2 (stereo not drawn),-19.3%
22,Cc1nccn1Cc1ccccc1,25.1%
23,COc1cc(-c2[nH]ncc2CN2CCN(c3cccc(C)n3)CC2)cc(OC)c1OC,-47.3%
24,CCN(C(=S)Nc1ccc(OC(F)F)cc1)C1CCCCC1,-22.8%
25,Cc1cc([N+](=O)[O-])nn1CCCC(=O)NCc1ccccc1,-5.8%

row,Compound,"hERG current change (%, negative = inhibition) at 10uM"
1,CCC(=O)Nc1ccc2c(c1)nc(CN1CCCCC1)n2C,15%
2,COc1ccc(CC(=O)Nc2ccc(C#N)c(Cl)c2)cc1S(=O)(=O)N1CCOCC1,-68.1%
3,CN1CCN(C(=O)c2cc3c(=O)n4ccccc4nc3s2)CC1,-2.57%
4,Cc1ccc2[nH]c(=O)c(CN(CC3CCCO3)C(=S)Nc3ccccc3)cc2c1 (stereo not drawn),-8.2%
5,Cc1ccc(S(=O)(=O)N2c3ccccc3NC(=O)CC2C)cc1 (stereo not drawn),10.5%
6,CCn1c(=N)n(CC(=O)c2cccc(OC)c2)c2ccccc21,-16.6%
7,O=C(NCc1ccncc1)Nc1cc(Cl)ccc1Cl,-8.6%
8,COc1ccc(/C=N/NC(=O)c2cccc(NC(=O)c3ccccc3Cl)c2)cc1OC,-3.89%
9,Cc1nc(N)nc(COc2ccccc2)n1,16.6%
10,O=C(CSc1ccccc1)N[C@@H](Cc1ccccc1)C(=O)O,13.7%
11,COc1ccc(NC(=O)C2CCN(C(=O)[C@@H]3Cc4ccccc4CN3)CC2)cc1,-38.2%
12,CC(SC#N)C(=O)C12CC3CC(CC(C3)C1)C2 (stereo not drawn),-8.99%
13,Cc1ccc(OCCCC(=O)Nc2ccc(S(=O)(=O)N3CCOCC3)cc2)cc1,-25.7%
14,COc1ccc(N2CCN(C(=O)C3CCCN3S(=O)(=O)c3cccc4nsnc34)CC2)cc1 (stereo not drawn),-30.6%
15,OC(COC(c1ccc(F)cc1)c1ccc(F)cc1)CN1CCc2ccccc2C1 (stereo not drawn),-73.7%
16,C=C1C(C(=O)N2CCN(C)CC2)C1C(=O)N1CCN(C)CC1 (stereo not drawn),-2.23%
17,CCCCCNC(=O)c1cccnc1SCC(=O)Nc1ccccc1OC,-65.6%
18,O=C(COC(=O)c1cccc(S(=O)(=O)N2CCc3ccccc32)c1)NCc1ccco1,21.5%
19,O=C(NCCOc1ccc(Cl)cc1)c1ccc2c(c1)OCCO2,-7.8%
20,COc1ccc(CCC(=O)NCc2cn3ccc(C)cc3n2)cc1,-52%
21,Cc1cc2cc(CN(CCN(C)C)C(=S)NCc3ccco3)c(=O)[nH]c2cc1C,-43.8%
22,CCn1c(=O)c2c3c(sc2n2cnnc12)CCC3,20%
23,CC(=O)c1ccc(S(=O)(=O)Nc2cc3c(cc2C(C)=O)OCO3)cc1,21.2%
24,COc1cccc(C(=O)C2CCCN(Cc3c(C)n(C)n(-c4ccccc4)c3=O)C2)c1 (stereo not drawn),-21.2%
